Structures are written as SMILES. Inconclusive results are not listed. Where a call stands in place of a potency, no number is given. A number with no mark means an inactive call. The source made the active and inactive calls. Calls come from the whole dose curve; as a rule, active = well fitted cell-killing curve with a large enough effect in the repeat runs; inconclusive = weak or mixed curves, or effect the other way; inactive = flat fitted curve, though single readings scatter.
Potency is the fitted concentration of half-maximal effect.

This test in a line: qHTS assay to identify small molecule antagonists of the constitutive androstane receptor (CAR) signaling pathway - cell viability counter screen (AID 1224837). Note: nearly all actives have a fitted effect of over 45% in size. The conditions noted are these: HepG2-CYP2B6-hCAR viability, CellTiter-Fluor, 23 h, co-treated with 50 nM CITCO; series mostly up to 92.4 µM. The source says: National Center for Advancing Translational Sciences [NCATS]
NIH Chemical Genomics Center [NCGC]
U.S. Environmental Protection Agency [EPA]
National Institutes of Environmental Health Sciences [NIEHS]
National Toxicology Program [NTP]
U.S. Food and Drug Administration [FDA]
The constitutive androstane receptor (CAR) is a nuclear receptor which regulates multiple drug metabolizing enzymes (DMEs) and transporters. Activating CAR will generally increase the transcription and subsequent translation of CYP2B6 and CYP3A4. These two DMEs represent about 50% of the drug metabolizing potential in the body. When CAR is deactivated, the metabolizing potential in the body will decrease, subsequently increasing the toxicity in the body or lowering the therapeutic potential of a pro-drug. Recently, there have also been studies performed indicating CARs role in energy metabolism and cancer therapy. Therefore, inhibiting CARs activity could have a potential effect on diabetes and cancer. Identifying environmental toxins and compounds which modulate CAR, through the use of the Tox21 10K compound collection, will be an important step in determining the toxicity and potential therapeutic effects these factors will have on the human body. To differentiate true CAR antagonists from cytotoxic substances, the assay is multiplexed with a cell viability assay.
Tox21 Assay Protocol Summary:
A double-stable (hCAR and CYP2B6-2.2kb) transfected cell line, derived from human hepatoma (HepG2) cells, was utilized for the duration of the quantitative high-throughput screens. The HepG2-CYP2B6-hCAR cells were dispensed at 2500 cells/4 uL/well in 1536-well white solid bottom plates using a Multidrop Combi. After the assay plates were incubated at 37 C/5% CO2 for 4 hrs, 23 nL of compounds at 15 concentrations (from 5-48 columns) or positive control (from 1 to 4 columns) were transferred to the assay plates using a Pintool station. One uL of CITCO (final concentration = 50 nM) was added, using a Flying Reagent Dispenser, inside each well. After a 23 hr incubation period at 37 C/5% CO2, 1 uL of CellTiter-Fluor reagent was added into each well of the assay plates using a Flying Reagent Dispenser. The fluorescence intensity in the plates was then measured using a ViewLux plate reader.
(In general: In qHTS, concentration-response curves come from the screen itself.)
For the compound `C[Si](Cl)(c1ccccc1)c1ccccc1`, the Potency result was “inactive”.

As to `O=C(O)c1cc(-c2ccc(F)cc2F)ccc1O`, the Potency entry was “inactive”.

`Oc1c(I)cc(Cl)c2cccnc12`: the Potency result was “inactive”.

On to `O=C(c1ccc(O)c(O)c1)c1ccc(O)cc1O`, for which the Potency result was “inactive”.

Consider `Nc1nc(-c2ccccc2)cs1`, for which the Potency entry is “inactive”.

In the case of `FC(F)(F)c1cccc(Cl)c1`, the Potency entry is “inactive”.

As to `CCN(CC)c1ccc2c(-c3ccc(S(=O)(=O)O)cc3S(=O)(=O)[O-])c3ccc(=[N+](CC)CC)cc-3oc2c1`, the Potency was 28.2 µM (active).

Turning to `OC[C@H]1O[C@H](O[C@H]2O[C@H](CO)[C@@H](O)[C@H](O)[C@H]2O)[C@H](O)[C@@H](O)[C@@H]1O`, the Potency entry is “inactive”.

Turning to `Cc1nc2n(c(=O)c1CCN1CCC(c3noc4cc(F)ccc34)CC1)CCCC2`, the Potency entry was “inactive”.

For the compound `CCOC(=O)Cn1cccc1-c1nc(-c2ccc(OC)cc2)c(-c2ccc(OC)cc2)s1`, the Potency entry was “inactive”.

For `COC(=O)Nc1nc2ccc(C(=O)c3ccccc3)cc2[nH]1`, the Potency result was “inactive”.

In the case of `COC(=O)c1ccccc1OC`, the Potency entry was “inactive”.

As to `CCC(C)(CCC(C)C)C(=O)[O][Sn]([CH3])([CH3])[O]C(=O)C(C)(CC)CCC(C)C` (stereo not given), the Potency entry was “inactive”.

For the compound `COC(C)=O`, the Potency result is “inactive”.

For the compound `Cl[Si](Cl)(c1ccccc1)c1ccccc1`, the Potency entry was “inactive”.

Consider `O=C(O)Cc1ccccc1Nc1c(Cl)cccc1Cl`, for which the Potency entry is “inactive”.

Consider `Nc1ccc(Oc2ccc(Cl)cc2)cc1`, for which the Potency result is “inactive”.

As for `S=c1nccc[nH]1`, the Potency entry is “inactive”.

In the case of `CCC(=O)OC(=O)CC`, the Potency result is “inactive”.

`OC[C@@H](O)[C@@H](O)CO`: the Potency entry is “inactive”.

As for `Cc1cc(C(C)(C)C)c(O)c(C)c1Cn1c(=O)n(Cc2c(C)cc(C(C)(C)C)c(O)c2C)c(=O)n(Cc2c(C)cc(C(C)(C)C)c(O)c2C)c1=O`, the Potency entry was “inactive”.

Consider `O=C(O)O`, for which the activity change, negative = cytotoxicity was -19.8% [at 8.39 µM].

With `[Cu+]`, the Potency entry is “inactive”.

`CC1=Nc2ccccc2C1(C)C`: the Potency entry is “inactive”.

Take `CCCCCC/C=C\CCCCCCCC(=O)O`: the Potency entry is “inactive”.

For the compound `CC(C)=CCNc1ncnc2c1ncn2[C@@H]1O[C@H](CO)[C@@H](O)[C@H]1O`, the Potency is 3.35 µM (active).

For `C=Cc1ccccc1C=C`, the Potency result is “inactive”.

In the case of `Cc1cc(=O)oc2cc(O)cc(O)c12`, the Potency entry is “inactive”.

For the compound `Cc1cc(-n2nc3ccc(Cl)cc3n2)c(O)c(C(C)(C)C)c1`, the Potency entry was “inactive”.

For `O=C(/C=C/c1ccccc1)OC/C=C/c1ccccc1`, the Potency entry is “inactive”.

Consider `CN(C)Cc1ccccc1O`, for which the Potency result is “inactive”.

Take `CCCCCCCCCCCCOC(=O)c1ccc(O)cc1`: the Potency result is “inactive”.

For the compound `C=C(C)c1cccc(C(=C)C)c1`, the Potency result was “inactive”.

As for `CCc1ccc(Br)cc1`, the Potency entry was “inactive”.

In the case of `O=C(Nc1ccc2c(O)c(N=Nc3ccc(N=Nc4ccc(S(=O)(=O)O)cc4)cc3)c(S(=O)(=O)O)cc2c1)c1ccccc1`, the Potency is 27.3 µM (active).

In the case of `CCn1c2ccccc2c2cc([N+](=O)[O-])ccc21`, the Potency result is “inactive”.

With `CCc1cccc(CC)c1NC(=O)CN(CC(=O)O)CC(=O)O`, the Potency entry is “inactive”.

As for `CC/C=C\CCCCCO`, the Potency result is “inactive”.

Take `CCCCC(CC)COC(=O)CCCCC(=O)OCc1ccccc1` (stereo not given): the Potency result was “inactive”.

Turning to `O=C(O)c1cc(=O)c2ccccc2o1`, the Potency entry was “inactive”.

These data come from PubChem BioAssay (Tox21).
